Rows were chosen to be rich in hits. Some 3.5% of all compounds tested hit in one or more screens of this group.
KDM4E inh = blocks human JMJD2E demethylase activity. Potency, µM (series often up to 57.1 µM), inactives show top-dose activity change, negative = inhibition, most hits filed as inhibitors. 230,000 compounds, 1.6% hits. JMJD2E catalytic domain, FDH-coupled NADH fluorescence (FDH is formaldehyde dehydrogenase);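 also: 0% = wells with enzyme and -100% = buffer wells without enzyme; nearly all actives have a fitted effect of over 50% in size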
TR SRC2 fluor cs = alters Texas Red total fluorescence, flagging assay interference. 280,000 compounds, 0.29% hits. Potency, µM (series often up to 106 µM), inactives show at the highest dose fluorescence change, negative = quenching. AID 1479. TRb/SRC2 Texas Red total fluorescence interference; active = well fitted curve in either direction with a large enough effect; inconclusive = small, poorly fitted or top-dose-only effect
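Flags fluorescent or light-absorbing compounds by total fluorescence, S + 2P, at 555 nm excitation and 632 nm emission. Mixture: 20 nM Texas Red SRC2 peptide, 0.6 uM human TRb LBD, 1 uM T3, 5% DMSO; compound exposure 5 h at ambient temperature.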
Tau fibril FP = blocks human tau fibril formation measured by polarization | K18 P301L tau heparin fibrillization, Alexa594 FP, 6 h | AID 1468 | 280,000 compounds, 0.39% hits | Potency, µM (highest dose often 57.7 µM), for inactives: at the top dose activity, negative = inhibition, hits mostly inhibitors; also: nearly all actives have a fitted effect of over 55% in size
Target sequence (P10636 561-689 P618L limits assumed): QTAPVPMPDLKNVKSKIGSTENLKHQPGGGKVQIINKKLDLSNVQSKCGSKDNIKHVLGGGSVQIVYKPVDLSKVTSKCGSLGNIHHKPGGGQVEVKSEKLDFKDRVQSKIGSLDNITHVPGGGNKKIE
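Steps: dispense K18 P301L tau (15 uM plus 0.24 uM Alexa 594 tracer, final) in pH 7 sodium acetate; add compound; add heparin (20 uM final); incubate 6 hr, 37 C; add ThT (30 uM final); after 1 hr ambient, read FP.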
TRb SRC2 PPI = disrupts binding of human TR beta to SRC2. TRbeta-SRC2 peptide binding, fluorescence polarization; receptor liganded with 1 µM T3. Potency, µM (top dose mostly 106 µM), for the others: at the top dose activity change, negative = inhibition, most hits filed as inhibitors. 280,000 compounds, 0.065% hits. AID 1469;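 also: plate controls were bound peptide for no effect and peptide without receptor for full effect; nearly all actives have a fitted effect of over 50% in size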
Target sequence (P10828 whole entry, looked up): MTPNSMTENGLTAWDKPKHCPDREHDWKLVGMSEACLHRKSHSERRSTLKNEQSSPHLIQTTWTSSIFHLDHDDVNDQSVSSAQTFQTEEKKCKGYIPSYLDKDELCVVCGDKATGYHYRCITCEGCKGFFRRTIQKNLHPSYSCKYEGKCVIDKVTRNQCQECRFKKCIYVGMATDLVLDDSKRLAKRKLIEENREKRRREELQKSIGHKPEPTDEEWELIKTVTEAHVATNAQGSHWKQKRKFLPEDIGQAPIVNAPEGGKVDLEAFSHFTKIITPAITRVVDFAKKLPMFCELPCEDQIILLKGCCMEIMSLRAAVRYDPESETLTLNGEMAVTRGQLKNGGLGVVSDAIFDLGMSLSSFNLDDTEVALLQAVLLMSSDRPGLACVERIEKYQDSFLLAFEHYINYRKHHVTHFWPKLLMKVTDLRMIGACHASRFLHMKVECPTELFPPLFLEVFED
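Fluorescence polarization of 20 nM Texas Red SRC2 peptide with 0.6 uM human TRb ligand-binding domain, in Tris buffer with 1uM T3 and 5% DMSO. Incubated 5 hr ambient; normalized to unbound and bound controls.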
Tau ThT inhib = blocks human tau fibril formation measured by thioflavin T; P10636; recombinant tau K18 P301L, heparin-induced fibrillization, ThT fluorescence; Potency, µM (titrated, usually from 57.4 µM), for inactives: top-dose activity, negative = inhibition, actives largely listed as inhibitors; 270,000 compounds, 2.1% hits; AID 1460; also: nearly all actives have a fitted effect of over 55% in size
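ThT emission at 510 nm, taken 1 hr after adding 30 uM dye, quantifies aggregates formed when 20 uM heparin acts on human tau K18 P301L for 6 hr at 37 C.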
Tau fluor counter = counter-screen for tau fibril formation inhibitors; AID 1463; tau K18 P301L Alexa594 fluorescence, heparin fibrillization; Potency, µM (series often up to 57.7 µM), for the others: at the highest dose activity change, negative = decrease; 280,000 compounds, 0.93% hits; also: nearly all actives have a fitted effect of over 55% in size
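Human tau K18 P301L (15 uM unlabeled, 0.24 uM Alexa 594-labeled) in 100 mM sodium acetate pH 7 with 20 uM heparin, 6 hr at 37 C. ThT 30 uM added, 1 hr ambient; Alexa 594 FP and total fluorescence read at 555/632 nm.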
* hit, by the source's call; [ ] = another dose, or the depositor's remark. Unless noted, calls follow the shape of the dose curve; as a rule, active = well fitted curve in the direction sought with a large enough effect; inconclusive = small, poorly fitted or top-dose-only effect, or another doubt; inactive = no such curve, though single readings can be large; an effect the other way counts as inactive or inconclusive. Unless noted, % is scaled to controls: 0 for no effect and ±100 for the full control effect; potency is read from the fitted curve at half-maximal effect.

How did CC[N+](C)(CC)CCOC(=O)C1c2ccccc2Oc2ccccc21 do in these assays?
KDM4E inh: 5%[25.5 µM]; TR SRC2 fluor cs: -2%; TRb SRC2 PPI: 0%

How did COC(=O)CCCC1=CC2=CC(=O)C(C)(OC(=O)c3cccs3)C(=O)C2=CN1C1CCCC1 (stereo unspecified) do in these assays?
KDM4E inh: -26%[11.4 µM]; TR SRC2 fluor cs: -1%[11.2 µM]; Tau fibril FP: inconclusive; TRb SRC2 PPI: 4%[11.2 µM]; Tau ThT inhib: 25µM*; Tau fluor counter: -17%[11.6 µM]

How did CC1=C(/C=C/C(=C/C=C/C(C)=C/C(=O)O)c2ccc(C)cc2)C(C)(C)CCC1 do in these assays?
TR SRC2 fluor cs: -1%; Tau fibril FP: inconclusive; TRb SRC2 PPI: -4%; Tau ThT inhib: inconclusive; Tau fluor counter: -17%

How did CCC(=O)Nc1nc(C)c(-c2csc(Nc3cccc(C(=O)O)c3)n2)s1 do in these assays?
KDM4E inh: -2%; TR SRC2 fluor cs: 1%; Tau fibril FP: 6%; TRb SRC2 PPI: -3%; Tau ThT inhib: 4µM*; Tau fluor counter: -21%

How did C/C(=N\Nc1nc(C)c(C)s1)c1ccc([N+](=O)[O-])cc1 do in these assays?
KDM4E inh: 1%; TR SRC2 fluor cs: -4%; Tau fibril FP: 9%; TRb SRC2 PPI: 5%; Tau ThT inhib: 14µM*; Tau fluor counter: inconclusive

Results for Cc1nc2nc(SCC(=O)Nc3ccccc3Cl)nn2c(C)c1Cc1ccccc1 ?
TR SRC2 fluor cs: -2%; Tau fibril FP: 2%; TRb SRC2 PPI: -2%; Tau ThT inhib: -4%; Tau fluor counter: -11%

What do the screens show for `COc1cccc(-n2c(C)c3c(OC)cccc(=O)c3c2C)c1`?
KDM4E inh: -22%; TR SRC2 fluor cs: 1%; Tau fibril FP: inconclusive; TRb SRC2 PPI: 3%; Tau ThT inhib: 25µM*; Tau fluor counter: -26%

Results for Cc1oc2c(c1C(=O)c1ccc(Cl)cc1)C(=O)C(=O)c1ccccc1-2 ?
KDM4E inh: 22%; TR SRC2 fluor cs: -2%; Tau fibril FP: inconclusive; TRb SRC2 PPI: inconclusive; Tau ThT inhib: 2.2µM*; Tau fluor counter: -28%

How did CC(C)c1ccc(CNc2cc(N3CCCC3)ccc2[N+](=O)[O-])cc1 do in these assays?
KDM4E inh: -2%; TR SRC2 fluor cs: 0%; Tau fibril FP: -3%; TRb SRC2 PPI: -3%; Tau ThT inhib: inconclusive; Tau fluor counter: -22%

Results for CSc1nc(N)nc(SCC(=O)Nc2cccc(F)c2)c1C#N ?
KDM4E inh: 2%; TR SRC2 fluor cs: 1.3µM*[quencher]; Tau fibril FP: 4%; TRb SRC2 PPI: inconclusive; Tau ThT inhib: -11%; Tau fluor counter: -9%

How did NS(=O)(=O)c1ccc(N/N=C/c2cn(-c3ccccc3)nc2-c2cccs2)c([N+](=O)[O-])c1 do in these assays?
KDM4E inh: 0%; TR SRC2 fluor cs: -2%; Tau fibril FP: 16%; TRb SRC2 PPI: -7%; Tau ThT inhib: 2.5µM*; Tau fluor counter: inconclusive

Results for Cc1ccc(CSc2nc3c(c(=O)[nH]2)C(c2cccc(F)c2F)CC(=O)N3)cc1 (stereo unspecified) ?
TR SRC2 fluor cs: 8.9µM*[quencher]; Tau fibril FP: -13%; TRb SRC2 PPI: inconclusive; Tau ThT inhib: 10%; Tau fluor counter: -1%

Results for C=CCN1CN=C(NS(=O)(=O)c2ccc(NC(C)=O)cc2)NC1 ?
KDM4E inh: 0%; TR SRC2 fluor cs: 2%; Tau fibril FP: 4%; TRb SRC2 PPI: -2%; Tau ThT inhib: 3%; Tau fluor counter: 2%

How did CCn1c(O)c(/C=N/N=C/c2ccc(OC)cc2)c2cc(C3=NNC(=O)CC3)ccc21 do in these assays?
KDM4E inh: inconclusive; TR SRC2 fluor cs: 0%; Tau fibril FP: 0%; TRb SRC2 PPI: 2%; Tau fluor counter: -3%

How did COc1ccc(Cn2c(O)c(C=Nc3ccccc3C(=O)O)c3ccccc3c2=O)cc1 do in these assays?
KDM4E inh: inconclusive; TR SRC2 fluor cs: -18%; Tau fibril FP: 4%; TRb SRC2 PPI: 6%; Tau ThT inhib: inconclusive; Tau fluor counter: -23%

What do the screens show for `N#CC1=C(N)NC(SCc2ccccc2)=C(C#N)C12CCCC2`?
KDM4E inh: -7%; TR SRC2 fluor cs: -1%; Tau fibril FP: 8%; TRb SRC2 PPI: -9%; Tau ThT inhib: -14%; Tau fluor counter: inconclusive

How did CC(C)(C)c1ccc(NC(=O)COC(=O)c2ccc(NS(=O)(=O)c3ccc(F)c(F)c3)cc2)cc1 do in these assays?
KDM4E inh: 1%; TR SRC2 fluor cs: 2%; Tau fibril FP: 28µM*; TRb SRC2 PPI: 5%; Tau ThT inhib: 3%; Tau fluor counter: inconclusive

Results for Cc1ccc2nc(Nc3ccc4[nH]c(=O)[nH]c4c3)c(-n3nc(C)cc3C)nc2c1 ?
KDM4E inh: -5%; TR SRC2 fluor cs: -3%; Tau fibril FP: 15%; TRb SRC2 PPI: -14%; Tau ThT inhib: inconclusive; Tau fluor counter: 11µM*[quencher]

Results for Cc1ccc(S(=O)(=O)N2CCCCC2C(=O)N2CCN(C)CC2)cc1 (stereo unspecified) ?
KDM4E inh: 5%; TR SRC2 fluor cs: -2%; Tau fibril FP: inconclusive; TRb SRC2 PPI: -9%; Tau ThT inhib: 16µM*; Tau fluor counter: -21%

What do the screens show for `COc1ccccc1N(CC(=O)Nc1ccccc1C(=O)NCC(C)C)S(C)(=O)=O`?
KDM4E inh: inconclusive; TR SRC2 fluor cs: -7%; Tau fibril FP: -10%; TRb SRC2 PPI: 0%; Tau ThT inhib: 0%; Tau fluor counter: -5%

Results for CC(C)CN=Cc1c(O)c([N+](=O)[O-])cc2oc3c(c12)CCCC3 ?
KDM4E inh: 13µM*; TR SRC2 fluor cs: inconclusive; Tau fibril FP: inconclusive; TRb SRC2 PPI: -1%; Tau ThT inhib: 4.5µM*; Tau fluor counter: inconclusive

What do the screens show for `CN1COc2ccc3ccccc3c2C1`?
KDM4E inh: 14µM*; TR SRC2 fluor cs: -3%; Tau fibril FP: 2%; TRb SRC2 PPI: -4%; Tau ThT inhib: inconclusive; Tau fluor counter: inconclusive

Results for CC1Cc2cc(S(=O)(=O)NCc3ccc(N(C)C)cc3)ccc2N1C(=O)C1CCC1 (stereo unspecified) ?
TR SRC2 fluor cs: 22µM*[quencher]; Tau fibril FP: 5%; TRb SRC2 PPI: -11%; Tau ThT inhib: -12%; Tau fluor counter: -20%

How did Cc1csc2nc(CNC(=O)c3ccco3)cn12 do in these assays?
KDM4E inh: 1%; TR SRC2 fluor cs: 2%; Tau fibril FP: 5%; TRb SRC2 PPI: -1%; Tau ThT inhib: -8%; Tau fluor counter: 5%

What do the screens show for `CC(C)=NNc1nc(-c2ccc([N+](=O)[O-])cc2)cs1`?
KDM4E inh: -2%; TR SRC2 fluor cs: -11%; Tau fibril FP: 10%; TRb SRC2 PPI: 5%; Tau ThT inhib: 8.9µM*; Tau fluor counter: -29%

Bioassay records from PubChem.
